Measurements: PubChem BioAssay AID1159580 (chemical genetic matrix, 2015)
Among all 5,500 compounds or so, about 2,000 (36%) were called active. Inconclusive results (about 18%) are left out. Rule as the data show it: active = normalized growth mostly below about 0.91 (no sharp cut-off); inconclusive = no clear call, values can overlap the other calls; inactive = mostly above about 0.92. Some of the results follow.

Assay: chemical genetic growth profiling, strain panel (AID 1159580);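 also: tested at 20 µM; growth read once vehicle control cultures reached saturation at 30 °C; 1 = growth at the plate median or of vehicle wells; lower values mean less growth of the strain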
Details: growth OD

Measured: normalized growth

COc1cc(OC)c2c(c1Cl)OC1(C2=O)C(O)=CC(=O)CC1C (stereo unspecified)
inactive: S. cerevisiae deletion strains, locus YJR075W, strain HOC1, hits give low values 1.02 | S. cerevisiae deletion strains, locus YKL009W, strain mrt4, hits give low values 1.01 | S. cerevisiae deletion strains, locus YKL068W, hits give low values 0.991 | S. cerevisiae deletion strains, locus YKL085W, strain MDH1 (second series), hits give low values 1.01 | S. cerevisiae deletion strains, locus YKL085W, strain MDH1, hits give low values 1.01 | S. cerevisiae deletion strains, locus YKL160W, strain elf1, hits give low values 1.01 | S. cerevisiae deletion strains, locus YKR001C, strain vps1, hits give low values 1.03 | S. cerevisiae deletion strains, locus YKR026C, strain gcn3, hits give low values 1.01 | S. cerevisiae deletion strains, locus YKR091W, strain srl3, hits give low values 1.01 | S. cerevisiae deletion strains, locus YLL001W, strain dnm1, hits give low values 1 | S. cerevisiae deletion strains, locus YLL026W, hits give low values 1.01 | S. cerevisiae deletion strains, locus YLL041C, strain sdh2, hits give low values 1.01 | S. cerevisiae deletion strains, locus YLR027C, strain aat2, hits give low values 1.03 | S. cerevisiae deletion strains, locus YLR039C, strain RIC1, hits give low values 1.08 | S. cerevisiae deletion strains, locus YLR058C, strain SHM2, hits give low values 1.03 | S. cerevisiae deletion strains, locus YLR102C, strain apc9, hits give low values 0.991 | S. cerevisiae deletion strains, locus YLR113W, strain HOG1, hits give low values 1.04 | S. cerevisiae deletion strains, locus YLR221C, strain rsa3, hits give low values 1.02 | S. cerevisiae deletion strains, locus YLR258W, strain gsy2, hits give low values 1 | S. cerevisiae deletion strains, locus YLR262C, strain YPT6 (second series), hits give low values 1.02 | S. cerevisiae deletion strains, locus YLR262C, strain YPT6, hits give low values 1.06 | S. cerevisiae deletion strains, locus YLR268W, strain sec22, hits give low values 1.02 | S. cerevisiae deletion strains, locus YLR320W, strain mms22, hits give low values 1.02 | S. cerevisiae deletion strains, locus YLR342W, strain FKS1 (second series), hits give low values 1.06 | S. cerevisiae deletion strains, locus YLR342W, strain FKS1, hits give low values 1.01 | S. cerevisiae deletion strains, locus YLR357W, strain rsc2, hits give low values 1.02 | S. cerevisiae deletion strains, locus YLR370C, strain arc18, hits give low values 1.01 | S. cerevisiae deletion strains, locus YLR371W, strain rom2, hits give low values 1 | S. cerevisiae deletion strains, locus YLR384C, strain iki3, hits give low values 1.01 | S. cerevisiae deletion strains, locus YLR418C, strain cdc73, hits give low values 0.992 | S. cerevisiae deletion strains, locus YML016C, strain PPZ1, hits give low values 1.03 | S. cerevisiae deletion strains, locus YML032C, strain rad52, hits give low values 1 | S. cerevisiae deletion strains, locus YML120C, strain ndi1, hits give low values 1.01 | S. cerevisiae deletion strains, locus YML124C, strain tub3, hits give low values 0.991 | S. cerevisiae deletion strains, locus YMR058W, strain fet3, hits give low values 1.01 | S. cerevisiae deletion strains, locus YMR078C, strain ctf18, hits give low values 0.98 | S. cerevisiae deletion strains, locus YMR125W, strain sto1, hits give low values 1.01 | S. cerevisiae deletion strains, locus YMR129W, hits give low values 1.01 | S. cerevisiae deletion strains, locus YMR205C, strain PFK2, hits give low values 1.02 | S. cerevisiae deletion strains, locus YMR223W, strain ubp8, hits give low values 1.01 | S. cerevisiae deletion strains, locus YMR231W, strain pep5, hits give low values 0.995 | S. cerevisiae deletion strains, locus YMR307W, strain GAS1, hits give low values 1.04 | S. cerevisiae deletion strains, locus YNL067W, strain RPL9B, hits give low values 1.01 | S. cerevisiae deletion strains, locus YNL071W, strain lat1, hits give low values 1.01 | S. cerevisiae deletion strains, locus YNL128W, strain TEP1, hits give low values 1.03 | S. cerevisiae deletion strains, locus YNL183C, strain NPR1, hits give low values 0.932 | S. cerevisiae deletion strains, locus YNL209W, strain ssb2, hits give low values 1.03 | S. cerevisiae deletion strains, locus YNL233W, strain BNI4, hits give low values 1.02 | S. cerevisiae deletion strains, locus YNL248C, strain rpa49, hits give low values 1.01 | S. cerevisiae deletion strains, locus YNL250W, strain rad50, hits give low values 0.992 | S. cerevisiae deletion strains, locus YNL271C, strain bni1, hits give low values 0.984 | S. cerevisiae deletion strains, locus YNL298W, strain CLA4, hits give low values 1.01 | S. cerevisiae deletion strains, locus YNL307C, strain MCK1, hits give low values 0.993 | S. cerevisiae deletion strains, locus YNL322C, strain KRE1 (second series), hits give low values 1.01 | S. cerevisiae deletion strains, locus YNL322C, strain KRE1, hits give low values 1.02 | S. cerevisiae deletion strains, locus YNR049C, strain mso1, hits give low values 1 | S. cerevisiae deletion strains, locus YNR052C, strain pop2, hits give low values 0.969 | S. cerevisiae deletion strains, locus YOL006C, strain TOP1, hits give low values 1.2 | S. cerevisiae deletion strains, locus YOL012C, strain htz1 1.12 | S. cerevisiae deletion strains, locus YOL147C, strain pex11, hits give low values 1 | S. cerevisiae deletion strains, locus YOR001W, strain rrp6, hits give low values 1.01 | S. cerevisiae deletion strains, locus YOR061W, strain CKA2, hits give low values 1.04 | S. cerevisiae deletion strains, locus YOR069W, strain VPS5, hits give low values 1.02 | S. cerevisiae deletion strains, locus YOR070C, strain gyp1, hits give low values 1.02 | S. cerevisiae deletion strains, locus YOR080W, strain dia2, hits give low values 1.01 | S. cerevisiae deletion strains, locus YOR083W, strain WHI5, hits give low values 1.01 | S. cerevisiae deletion strains, locus YOR106W, strain vam3, hits give low values 1.02 | S. cerevisiae deletion strains, locus YOR136W, strain idh2, hits give low values 1 | S. cerevisiae deletion strains, locus YOR144C, strain elg1, hits give low values 0.996 | S. cerevisiae deletion strains, locus YOR184W, strain ser1, hits give low values 1.04 | S. cerevisiae deletion strains, locus YOR231W, strain MKK1, hits give low values 0.978 | S. cerevisiae deletion strains, locus YOR265W, strain rbl2, hits give low values 1 | S. cerevisiae deletion strains, locus YOR270C, strain vph1, hits give low values 1.05 | S. cerevisiae deletion strains, locus YOR290C, strain snf2, hits give low values 1.02 | S. cerevisiae deletion strains, locus YOR316C, strain cot1, hits give low values 0.992 | S. cerevisiae deletion strains, locus YPL051W, strain arl3, hits give low values 0.999 | S. cerevisiae deletion strains, locus YPL078C, strain atp4, hits give low values 1.01 | S. cerevisiae deletion strains, locus YPL106C, strain sse1, hits give low values 1 | S. cerevisiae deletion strains, locus YPL240C, strain hsp82, hits give low values 1 | S. cerevisiae deletion strains, locus YPL256C, strain CLN2, hits give low values 0.979 | S. cerevisiae deletion strains, locus YPR119W, strain clb2, hits give low values 0.986 | S. cerevisiae deletion strains, locus YPR141C, strain kar3, hits give low values 0.988 | S. cerevisiae deletion strains, locus YPR163C, strain tif3, hits give low values 0.995 | S. cerevisiae deletion strains, locus YPR167C, strain met16, hits give low values 0.997 | S. cerevisiae deletion strains, strain wtn01, hits give low values 1.04 | S. cerevisiae strains, strain wild type, hits give low values 1.04
